Measured values published in PubChem BioAssay (NCATS).
Values joined by “and” are separate entries in the source; they are usually repeats but may differ in a detail not shown here. Equal entries are not always repeated. Active and inactive are the calls of the source. No rule for the calls is given here.

Key:
[1] = Immunotoxin (HA22) sensitization/mitigation study. Vehicle arm (PBS) (AID 1159510)
[2] = Immunotoxin (SS1P) sensitization/mitigation study. Vehicle arm (DMEM) (AID 1159513)
Potency is read from the fitted curve at half-maximal effect.

For `CNC(=O)c1cc(Oc2ccc(NC(=O)Nc3cc(C(C)(C)C)nn3-c3ccc4ncccc4c3)c(F)c2)ccn1`, the Potency [1] was 6.62 µM (active) and the Potency [2] was 23.5 µM (active).

For `O=C(O)[C@H](Cc1c[nH]c2ccccc12)N1C(=O)c2ccccc2C1=O`, the Potency [1] was “inactive” and the Potency [2] was “inactive”.

With `O=C(NCCS(=O)(=O)c1ccc(C(F)(F)F)cn1)c1ccc(Cl)cc1` the Potency [1] was “inactive” and the Potency [2] was “inactive”.

In the case of `CC[C@@H](C(=O)O)C1CC[C@H](C)C([C@@H](C)[C@H](O)[C@H](C)C(=O)[C@H](CC)C2O[C@]3(C=C[C@@H](O)[C@]4(CC[C@@](C)(C5CC[C@](O)(CC)[C@H](C)O5)O4)O3)[C@H](C)C[C@@H]2C)O1` (some centres undefined), the Potency [1] is reported as 0.0418 µM (active) and the Potency [2] is reported as 20.9 µM (active).

In the case of `O=C(NCCCNc1nc(Nc2cccc(NC(=O)N3CCCC3)c2)ncc1I)c1cccs1`, the Potency [1] is reported as 11.8 µM (active) and 3.32 µM (active) and the Potency [2] is reported as 20.9 µM (active) and 23.5 µM (active).

With `O=C(C1CC1)N1CC[C@@H](Cn2c(-c3ccc(-c4ccc5occc5c4)cc3)nc3cnccc32)C1` the Potency [1] was 20.9 µM (active) and the Potency [2] was 16.6 µM (active).

For `C[C@@H](Oc1cc(-n2cnc3ccc(CN4CCN(C)CC4)cc32)sc1C(N)=O)c1ccccc1C(F)(F)F`, the Potency [1] was 0.0132 µM (active) and the Potency [2] was 0.0019 µM (active).

With `COc1cc2ncn(-c3cc(OCc4ccccc4C(F)(F)F)c(C(N)=O)s3)c2cc1OC` the Potency [1] was 0.296 µM (active) and the Potency [2] was 0.166 µM (active).

With `Cc1cc2c(F)c(Oc3ncnn4cc(OC[C@@H](C)O)c(C)c34)ccc2[nH]1` the Potency [1] was 14.8 µM (active) and the Potency [2] was 14.8 µM (active).

For `O=C(O)CC/C=C\CC[C@H]1[C@@H](N2CCCCC2)[C@@H](O)C[C@@H]1OCc1ccc(-c2ccccc2)cc1`, the Potency [1] was “inactive” and the Potency [2] was “inactive”.

In the case of `N#CCNC(=O)c1ccc(-c2ccnc(Nc3ccc(N4CCOCC4)cc3)n2)cc1`, the Potency [1] is reported as 5.26 µM (active) and the Potency [2] is reported as 16.6 µM (active).

With `CC(C)(C(=O)NCC(F)(F)C(F)(F)F)C(=O)N[C@@H]1C(=O)Nc2ccccc2-c2ccccc21` the Potency [1] was “inactive” and the Potency [2] was “inactive”.

With `COc1ccc(CCN2CCN(CCCc3ccccc3)CC2)cc1OC` the Potency [1] was 23.5 µM (active).

In the case of `CCCCCCCc1ccc(CCc2cccc(O)c2C(=O)O)cc1`, the Potency [1] is reported as 23.5 µM (active) and the Potency [2] is reported as 18.7 µM (active).

With `CC(C)Oc1cc(Nc2nc(N[C@@H](C)c3ccc(F)cn3)ncc2Cl)[nH]n1` the Potency [1] was 20.9 µM (active) and the Potency [2] was 20.9 µM (active).

In the case of `CCN(CCCO)CCCOc1ccc2c(Nc3cc(CC(=O)Nc4cccc(F)c4)[nH]n3)ncnc2c1`, the Potency [1] is reported as 18.7 µM (active).

For `CC(=O)N(C)C1(c2ccccc2)CCN(CCC[C@]2(c3ccc(Cl)c(Cl)c3)CCCN(C(=O)c3ccccc3)C2)CC1`, the Potency [1] was 13.2 µM (active) and the Potency [2] was 18.7 µM (active).

In the case of `NC(=O)c1ccc(-c2nc(-c3ccc4c(c3)OCO4)c(-c3ccccn3)[nH]2)cc1`, the Potency [1] is reported as “inactive” and the Potency [2] is reported as “inactive”.

With `CO[C@H]1C=CC=C(C)C(=O)NC2=CC(=O)C(NCCN(C)C)=C(C[C@@H](C)C[C@H](OC)[C@@H](O)[C@@H](C)C=C(C)[C@@H]1OC(N)=O)C2=O` the Potency [1] was 0.0059 µM (active) and the Potency [2] was 3.32 µM (active).

With `CCC1(Cc2ccc(N)cc2)CCC(=O)NC1=O` (centres undefined) the Potency [1] was “inactive” and the Potency [2] was “inactive”.

With `CN[C@@H](C)C(=O)N[C@H]1CCCC[C@H]2CC[C@@H](C(=O)N[C@@H](c3ccccc3)c3cn(CCCCc4ccc(CCCCn5cc([C@@H](NC(=O)[C@@H]6CC[C@@H]7CCCC[C@H](NC(=O)[C@H](C)NC)C(=O)N76)c6ccccc6)nn5)cc4)nn3)N2C1=O` the Potency [1] was “inactive”.

In the case of `Cn1cncc1[C@@](N)(c1ccc(Cl)cc1)c1ccc2c(c1)c(-c1cccc(Cl)c1)cc(=O)n2C`, the Potency [1] is reported as 11.8 µM (active) and the Potency [2] is reported as 20.9 µM (active).

With `CNC(=O)c1cc(Oc2ccc(NC(=O)Nc3ccc(Cl)c(C(F)(F)F)c3)c(F)c2)ccn1` the Potency [1] was 20.9 µM (active) and the Potency [2] was 26.4 µM (active).

With `C[C@@H]1CN(CC(=O)Nc2ccc3c(c2)Cc2cccc(-c4cc(=O)cc(N5CCOCC5)o4)c2S3)C[C@H](C)O1` the Potency [1] was 16.6 µM (active).

In the case of `CC(=O)Nc1sc2c(c1-c1nc3ccccc3s1)CNC2`, the Potency [1] is reported as 16.6 µM (active) and the Potency [2] is reported as 23.5 µM (active).

In the case of `Cc1ccc(-c2ncn(-c3ccc(Nc4nccc(-c5cccc(N6CCOCC6)c5)n4)cc3)n2)cn1`, the Potency [1] is reported as 0.0264 µM (active) and the Potency [2] is reported as 0.0235 µM (active).

For `CC(C)(C)c1cc(C(C)(C)C)c(NC(=O)c2c[nH]c3ccccc3c2=O)cc1O`, the Potency [1] was 16.6 µM (active).
